High-throughput results: PubChem, National Center for Advancing Translational Sciences (NCATS)
JMJD2A Tudor inh = JMJD2A Tudor domain (human) inhibition; AlphaScreen JMJD2A-Tudor / H3K4me3 peptide binding; Potency, µM (titrated, usually from 114 µM), most hits filed as inhibitors; 4.4% of 390,000 active; AID 504339; also: nearly all actives have a fitted effect of over 50% in size
PLK1 PBD inh = inhibitors of human PLK1 polo-box domain binding; P53350; Plk1 PBD binding of FITC phosphopeptide, fluorescence polarization; Potency, µM, actives largely listed as inhibitors; 2.8% of 360,000 active; AID 720504; also: series mostly up to about 57 µM; nearly all actives have a fitted effect of over 65% in size
Target sequence (P53350 whole entry, looked up, the tested form may be a part): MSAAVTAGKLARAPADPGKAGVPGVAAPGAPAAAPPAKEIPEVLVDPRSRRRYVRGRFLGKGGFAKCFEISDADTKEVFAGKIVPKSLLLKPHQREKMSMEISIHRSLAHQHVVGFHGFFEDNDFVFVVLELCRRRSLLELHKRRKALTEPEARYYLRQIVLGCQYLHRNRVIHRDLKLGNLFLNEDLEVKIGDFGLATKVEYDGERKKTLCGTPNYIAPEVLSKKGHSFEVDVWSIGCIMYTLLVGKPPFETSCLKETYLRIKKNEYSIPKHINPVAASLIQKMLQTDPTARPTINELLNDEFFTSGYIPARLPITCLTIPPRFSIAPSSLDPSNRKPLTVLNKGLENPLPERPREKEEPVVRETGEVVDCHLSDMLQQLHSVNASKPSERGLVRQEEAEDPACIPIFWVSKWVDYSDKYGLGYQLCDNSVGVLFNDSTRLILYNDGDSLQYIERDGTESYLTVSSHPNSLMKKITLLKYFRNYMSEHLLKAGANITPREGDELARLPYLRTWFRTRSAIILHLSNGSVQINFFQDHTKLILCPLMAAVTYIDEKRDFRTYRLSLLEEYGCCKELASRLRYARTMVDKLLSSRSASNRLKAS
BAZ2B block = inhibitors of human BAZ2B bromodomain | Potency, µM (titrated, usually from 114 µM), most hits filed as inhibitors | AlphaScreen BAZ2B-H3K14Ac peptide displacement | Q9UIF8 | 4.4% of 360,000 active; also: nearly all actives have a fitted effect of over 60% in size
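BAZ2B 50 nM plus b-H3(5-23)K14Ac 50 nM, PBS pH 7.4/0.01% Tween-20, 30 min RT; compound added (max 110 uM), 30 min RT; streptavidin donor/Ni-chelate acceptor beads 10 ug/mL final, 20 min dark; AlphaScreen read.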
PI5P4K alpha inh = inhibitors of human PI5P4K alpha; P48426; PI5P4Kalpha enzyme, ADP-Glo luminescence, 60 min; hits give low values; AID 652105; max response, %; 1.2% of 330,000 active; active = max response of -50% or lower; inconclusive = between -30% and -50%; inactive = -30% or higher; also: value at the top dose of about 77 µM
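Quantitative HTS of the MLSMR library against PI5P4Kalpha with substrate. ATP added last at 5 microM final; room temperature, 60 minutes. Remaining ATP depleted, ADP converted and read as luminescence.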
HP1b chromo inh = HP1-beta chromodomain-methylated histone interaction inhibition; 0.56% of 390,000 active; Potency, µM (titrated, usually from 114 µM), usual class: inhibitors; AlphaScreen HP1-beta / biotin-H3K9me3 peptide binding; AID 540317; also: nearly all actives have a fitted effect of over 70% in size
Target sequence (P83916 whole entry, looked up): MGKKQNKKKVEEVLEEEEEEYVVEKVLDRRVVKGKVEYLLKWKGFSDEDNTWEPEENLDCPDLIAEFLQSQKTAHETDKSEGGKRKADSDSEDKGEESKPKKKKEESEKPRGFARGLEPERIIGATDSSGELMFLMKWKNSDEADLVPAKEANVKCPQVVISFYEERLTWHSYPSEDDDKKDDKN
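Compound inhibition of the preformed complex between 50 nM HP1-beta and 50 nM biotinylated H3K9me3 peptide was read by AlphaScreen. Buffer was PBS pH 7.4 with 0.01% Tween-20. Incubations ran 30 min at room temperature, with 10 ug/mL donor/acceptor beads.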
G9a block = blocks human histone lysine methyltransferase G9a; Q96KQ7; G9a H3K9 monomethylation, AlphaScreen, 2 h; Potency, µM (titrated, usually from 102 µM), hits mostly inhibitors; 8.8% of 350,000 active; AID 504332; also: nearly all actives have a fitted effect of over 75% in size
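Chemiluminescent proximity detection of H3K9 monomethylation, read after 10 min bead incubation in the dark. Reaction: 20 nM G9a, 500 nM biotin-H3K9 peptide, 20 uM SAM cofactor, 2 h, room temperature, following 15 min enzyme-compound preincubation.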
Of the large screens only hits and unclear results are named; the others gave an inactive call. Sampled rows, rich in hits. Any-hit rate of the full collection: about 12%. Unless noted, calls follow the shape of the dose curve; as a rule, active = well fitted curve in the direction sought with a large enough effect; inconclusive = small, poorly fitted or top-dose-only effect, or another doubt; inactive = no such curve, though single readings can be large; an effect the other way counts as inactive or inconclusive.

CCOc1cc(-c2ccc(OC(=O)c3ccc(OC)cc3)c(OC)c2)cc(=O)c2c(C)oc(C)c12	JMJD2A Tudor inh inconclusive, BAZ2B block inconclusive, G9a block 15.8µM (no result: PLK1 PBD inh, PI5P4K alpha inh)
O=C(NCc1ccccc1Cl)c1ccc2c(c1)N(Cc1ccccc1)CCS2	none (no result: PLK1 PBD inh, PI5P4K alpha inh)
Cc1ccc(C)c(OCCCNC2CCCC2)c1C	JMJD2A Tudor inh 0.794µM, BAZ2B block inconclusive, HP1b chromo inh inconclusive, G9a block 7.08µM
CN1CCN(C2=C(Cl)C(=O)N(C3CCCCC3)C2=O)CC1	G9a block 40µM (no result: PI5P4K alpha inh)
COc1ccc(CCNC(=O)C(=O)NCCCN2CCOCC2)cc1	none
Cc1cc(C)cc(N(CCC#N)C(=O)COC(=O)C2CCN(S(=O)(=O)c3ccc(C)c(C)c3)CC2)c1	none
CSS(=O)(=O)c1cccc2cccnc12	JMJD2A Tudor inh 3.2µM, PLK1 PBD inh 2.4µM, BAZ2B block 14µM, PI5P4K alpha inh -91, G9a block 0.28µM
O=C(Cc1ccc(F)cc1)N/N=C/c1ccc(-c2ccc(Cl)c(C(=O)O)c2)o1	G9a block inconclusive
Oc1ccc(N=Nc2cccc(Cl)c2)cc1C=Nc1ccc(N2CCOCC2)cc1	JMJD2A Tudor inh inconclusive, BAZ2B block 7.9µM, HP1b chromo inh inconclusive, G9a block inconclusive
Cc1ccc(S(=O)(=O)N2CCOCC2)cc1NC(=O)CSc1nnnn1C1CCCC1	none
CN(C(=O)Cn1c(=O)n(Cc2ccc(C(=O)NCc3ccc4c(c3)OCO4)cc2)c(=O)c2ccccc21)c1ccccc1	none (no result: PLK1 PBD inh, PI5P4K alpha inh)
COc1ccccc1/C=C(/NC(=O)c1ccccc1)C(=O)NCCN1CCOCC1	none
COc1cc(-c2nnc(SCc3cc(=O)oc4cc(O)c(O)cc34)o2)cc(OC)c1OC	JMJD2A Tudor inh inconclusive, PLK1 PBD inh inconclusive, BAZ2B block 7.9µM, G9a block 4.5µM (no result: PI5P4K alpha inh)
COc1ccc(-c2nnc(SCC(=O)NCc3ccco3)o2)cc1	G9a block inconclusive (no result: PI5P4K alpha inh)
Cn1c(=O)[nH]c(NC2CCCCC2)c(N=O)c1=O	JMJD2A Tudor inh 89.1µM, BAZ2B block inconclusive, G9a block inconclusive
Cc1cccc(S(=O)(=O)NC(=O)C2(C)CCN2C(=O)C2(c3ccc(Cl)cc3)CCC2)c1 (centres undefined)	none (no result: JMJD2A Tudor inh, BAZ2B block, HP1b chromo inh, G9a block)
c1ccc(CNc2ncnc3c2oc2ccccc23)nc1	none (no result: G9a block)
CCOC(=O)C1=NOC2C3CC(C12)C1C(=O)N(CCc2ccc(OC)c(OC)c2)C(=O)C31 (centres undefined)	JMJD2A Tudor inh 35µM, PLK1 PBD inh 27µM, BAZ2B block inconclusive, HP1b chromo inh inconclusive (no result: G9a block)
CCc1ccc(C(=O)c2cn(CC(=O)NCCc3ccc(OC)c(OC)c3)c3nc(C)ccc3c2=O)cc1	none (no result: PLK1 PBD inh, PI5P4K alpha inh)
NCCc1nnc(SCC(=O)Nc2cccc(Cl)c2)o1	BAZ2B block inconclusive, G9a block 50µM
CC(C)(C)c1ccc(C(=O)NCC(=O)OC(C(=O)Nc2cc(C(F)(F)F)ccc2Cl)c2ccccc2)cc1 (centres undefined)	none (no result: PLK1 PBD inh, BAZ2B block, PI5P4K alpha inh, HP1b chromo inh, G9a block)
CC(CCc1ccccc1)NC(=O)CN1CCc2ccccc2C1 (centres undefined)	JMJD2A Tudor inh inconclusive, PLK1 PBD inh 27µM, PI5P4K alpha inh inconclusive
COc1cc(CCc2ccccc2)c(C(=O)O)c(O)c1CC=C(C)C	PLK1 PBD inh 27µM (no result: BAZ2B block, G9a block)
CCc1noc(C)c1C(=O)NNC(=O)c1cc(OC)cc(OC)c1	none
O=C1N(Cc2cccc(C(F)(F)F)c2)c2ccccc2S(=O)(=O)N1c1cccc(Cl)c1	none (no result: PLK1 PBD inh, PI5P4K alpha inh)
Cc1ccccc1Nc1c(-c2ccc(N3CCOCC3)cc2)nc2ccc(Br)cn12	JMJD2A Tudor inh inconclusive, BAZ2B block inconclusive, HP1b chromo inh inconclusive, G9a block 7.08µM (no result: PLK1 PBD inh, PI5P4K alpha inh)
Cc1ccc(C)c(N2CCN(S(=O)(=O)c3c(C(=O)N4CCCCC4)c(C)n(C)c3C)CC2)c1	JMJD2A Tudor inh inconclusive, BAZ2B block inconclusive, G9a block 79.4µM
CCCCN(CC)C(=O)Cn1nc(C)c2c(C)n(-c3ccccc3)nc2c1=O	none (no result: PLK1 PBD inh, PI5P4K alpha inh)
CCOC(=O)CSc1nnc(CSc2nc(N)c3c(C)c(C)sc3n2)n1-c1ccccc1	G9a block 45µM
COc1ccc(N2C(=O)CC(N(CCc3ccccc3)C(=O)c3ccccc3)C2=O)cc1 (centres undefined)	G9a block inconclusive
CC1(C)CC(=O)C(N=Nc2ccc(Cl)cc2)=C(O)C1	none
CC1CCCN(S(=O)(=O)c2ccc(NC(=O)Cc3ccc(S(=O)(=O)N4CCOCC4)s3)cc2)C1 (centres undefined)	G9a block 4µM
CCOc1cccc(CN(C)CC2CCCN(CCc3ccc(Cl)cc3)C2)c1O (centres undefined)	JMJD2A Tudor inh inconclusive, BAZ2B block inconclusive (no result: G9a block)
Cc1ccc(N2CCN(/N=C/c3ccccc3)CC2)cc1	none
CCCCn1c(N)c(N(CCC(C)C)C(=O)CSc2nnc(Nc3ccccc3)s2)c(=O)[nH]c1=O	G9a block inconclusive (no result: BAZ2B block)
CC(C)N=c1scc(-c2cccs2)n1/N=C/c1ccc(O)c(O)c1O	JMJD2A Tudor inh 22µM, PLK1 PBD inh inconclusive, BAZ2B block 32µM, PI5P4K alpha inh -60, HP1b chromo inh 25µM, G9a block 4µM
S=c1[nH]nc(-c2ccco2)n1/N=C/c1ccccc1Cl	JMJD2A Tudor inh 32µM, G9a block 1.4µM
Cc1ccc(Cl)cc1NC(=O)C1CC(=O)Nc2ncnn21 (centres undefined)	G9a block 50µM
CCOC(=O)c1c(NC(=O)c2ccc(S(=O)(=O)N3CCC(C)CC3)cc2)sc2c1CCN(CC)C2	none (no result: PLK1 PBD inh, PI5P4K alpha inh)
O=C1CSCc2nc3ccccc3n21	JMJD2A Tudor inh 20µM (no result: BAZ2B block, G9a block)
Cc1ccc(C(=O)O/N=C(\N)c2ccccc2)c(Cl)c1	none
CCc1ccc2c(c1)c1nnc(NN)nc1n2CC	JMJD2A Tudor inh inconclusive, BAZ2B block inconclusive, G9a block inconclusive
O=C(CSc1nnc([C@@H]2CCCN2)o1)c1ccc(Cl)cc1	JMJD2A Tudor inh inconclusive, PI5P4K alpha inh inconclusive, G9a block 39.8µM
O=C(O)COc1ccccc1/C=N/NC(=O)CSc1nnc(SCc2ccc(Cl)cc2)s1	BAZ2B block inconclusive
CC(=O)c1cccc(NC(=O)CSc2nc3c(=O)n(C)c(=O)n(C)c3n2C)c1	none (no result: PLK1 PBD inh, PI5P4K alpha inh)
COc1ccc(OC)c(N2Cc3cc(C)c(C)cc3C2)c1	JMJD2A Tudor inh inconclusive, BAZ2B block inconclusive, G9a block 13µM (no result: PI5P4K alpha inh)
CCc1cc(-c2n[nH]c(C)c2-c2nc3ccccc3n2C)c(O)cc1O	BAZ2B block inconclusive
COc1ccc(N2CCN(c3nc4ccc(C)cn4c(=O)c3C=O)CC2)cc1	JMJD2A Tudor inh inconclusive, BAZ2B block inconclusive, G9a block 45µM
O=C(COC(=O)CCC(=O)c1ccc(F)cc1)Nc1ccc(N2CCOCC2)cc1	G9a block 50µM
CCCC(C)C(=O)Nc1nc(C)c(-c2csc(Nc3ccccc3OC)n2)s1 (centres undefined)	JMJD2A Tudor inh inconclusive, BAZ2B block inconclusive, G9a block 7.9µM
